High-throughput results as filed in PubChem BioAssay.
Peg3 prom inh-1: inhibitors of Peg3 promoter; HeLa PEG-Prom luciferase reporter, luminescence, overnight; inhibition, % at 20 µM; hit rate 1.7% among 360,000; AID 588405;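 active means inhibition of at least 50% at 20 µM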
Shn3 inh set2: inhibitors of Schnurri-3 3'UTR reporter in osteoblasts; inhibition, % at 12.5 µM; Clone20 osteoblast Shn3 3'UTR firefly luciferase, 24 h; hit rate 0.52% among 360,000;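 active means mean inhibition of at least 75% with every replicate also reaching 75%; inconclusive means mean inhibition at least 75% but some replicate below; inactive means mean inhibition below 75%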;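 further: 0% = median of neutral control wells and 100% = pilot-screen positive control compound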
HIF-2a block: inhibitors of HIF-2a | 786-0 RCC cells HIF-2a reporter, luciferase luminescence, overnight | inhibition, % at 18.8 µM | AID 624352 | hit rate 0.72% among 360,000;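 active means inhibition of the luminescence signal of 40% or more relative to plate controls, in a single-dose primary screen at 18.75 µM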
KKLEB cytotox: CF airway cell cytotoxicity counter-screen; AID 602141; hit rate 0.36% among 360,000; activity change (cytotoxicity), % at 5 µM; KKLEB CF airway cells viability, ATPlite luminescence, overnight; hits give low values; cells stimulated with P. aeruginosa culture filtrate;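 active means corrected activity change at or below -50% at 5 µM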
CF NFkB inh: inhibitors of cystic fibrosis induced NF-kB; hit rate 0.86% among 360,000; inhibition, % at 5 µM; KKLEB NF-kB-GFP reporter, PAF-induced, GFP fluorescence overnight; AID 588850;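 active means at least 50% inhibition at 5 µM, scaled per plate between neutral and stimulator controls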;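 further: PAF is a Pseudomonas aeruginosa culture filtrate used as stimulus; plate controls were PAF-stimulated DMSO wells for no effect and unstimulated DMSO wells for full effect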
TRPM1 prom inh: reduces MITF-dependent TRPM1 promoter luciferase signal; SK-MEL-5 TRPM1 promoter luciferase, 24 h; inhibition, % at 12.5 µM; hit rate 0.83% among 330,000; AID 488899;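 active means mean inhibition across replicates of 60% or more, whatever share of single replicates reaches that level; inconclusive means some that reach 60%, reason not given; inactive means mean inhibition across replicates below 60%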
Peg3 prom inh-2: confirmation of Peg3 promoter inhibitors; AID 602417; HeLa PEG-Prom luciferase reporter, luminescence, overnight; inhibition, % at 20 µM; hit rate 84% among 1,300; shares compounds with Peg3 prom inh-1;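 active means at 20 µM dose, 40% or more inhibition averaged across four replicates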
CF NFkB conf: confirmation of cystic fibrosis induced NF-kB inhibitors; shares compounds with CF NFkB inh; KKLEB CF airway cells, PAF-induced NF-kB-GFP fluorescence, overnight; inhibition, % at 5 µM; hit rate 64% among 1,300; in the data active means inhibition above about 40%;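 further: stimulus PAF is a Pseudomonas aeruginosa filtrate and not platelet activating factor; plate controls were DMSO wells with stimulus for no effect and unstimulated DMSO wells for full effect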
HIF-2a conf: HIF-2a inhibition, single concentration confirmation | 786-0 RCC cells, HIF-2a luciferase reporter luminescence, overnight | inhibition, % at 18.8 µM | shares compounds with HIF-2a block | hit rate 56% among 1,800 | AID 651580;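 active means mean inhibition across four replicates of at least 40 percent at the single tested concentration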
HIF-1a counter: counter-screen for HIF-2a inhibitors: HIF-1a inhibition in MiaPaCa-2 cells; shares compounds with HIF-2a block; MiaPaCa-2 HIF-1a luciferase reporter, desferoxamine, overnight; inhibition, % at 18.8 µM; hit rate 72% among 1,800;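 active means mean inhibition of the reporter signal across four replicates at the single tested dose of 50% or more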
The depositor's hits bear a star; ? = inconclusive; . = no result shown. In the library only some 2.7% were active in any assay of this set; here they are far more common.

SMILES	Peg3 prom inh-1	Shn3 inh set2	HIF-2a block	KKLEB cytotox	CF NFkB inh	TRPM1 prom inh	Peg3 prom inh-2	CF NFkB conf	others
COc1cccc2nc3c(C(=O)NCCN(C)C)cccc3cc12	98.9*	70.4	43.0*	0.4	-117.0	77.1*	97.2*	.	HIF-2a conf=31.3;HIF-1a counter=104.7*
COCC(C)n1c(C)cc(C(=O)COC(=O)c2cccn2C)c1C (stereo unspecified)	55.5*	29.3	11.8	-0.7	4.9	41.9	45.3*	.
COc1ccc(CNC(=O)Nc2nnc([C@@H]3C[C@H](O)[C@@H](CO)O3)s2)cc1	5.4	-8.0	7.3	-0.8	0.0	.	.	.
CCc1nccn1C(=O)c1cnn2c(C(F)F)cc(-c3ccc(C)cc3)nc12	61.3*	46.3	30.1	-44.1	68.1*	46.8	92.6*	91.1*
Cc1ccccc1SCC(=O)Nc1cc(C(F)(F)F)ccc1N1CCOCC1	38.9	10.8	13.6	-21.0	33.2	-3.4	.	.
CC(NC(=O)c1ccc([N+](=O)[O-])o1)C12CC3CC(CC(C3)C1)C2 (stereo unspecified)	86.2*	50.6	64.2*	-70.3*	99.6*	69.8*	76.7*	.	HIF-2a conf=21.4;HIF-1a counter=102.7*
O=C(OCC(F)(F)F)c1cccc(COc2ccc3ccccc3c2)c1	72.9*	79.7	83.1*	-2.7	-0.5	91.2*	77.4*	.	HIF-2a conf=90.4*;HIF-1a counter=-52.5
C=CC[C@@H](CC(=O)N(CCO)Cc1ccccc1)C(=O)N[C@@H](COC(=O)[C@@H](CC=C)Cc1ccc(F)cc1)Cc1c[nH]c2ccccc12	43.3	30.1	14.9	-5.6	29.7	7.1	.	.
COc1ccc(-c2oc3ccc(-c4cc(OC)c(OC)c(OC)c4)cc3c2C#Cc2ccccn2)cc1	54.0*	16.1	7.5	3.5	72.1*	6.3	51.4*	28.1
CCC1(O)C(=O)OCc2c1cc1n(c2=O)Cc2cc3cc(O)ccc3nc2-1 (stereo unspecified)	62.7*	28.6	52.2*	-27.3	83.9*	69.6*	52.0*	109.8*	HIF-2a conf=17.4;HIF-1a counter=101.6*
COc1cccc(C(NC(C)=O)c2nc(-c3ccc4ccccc4c3)cs2)c1 (stereo unspecified)	4.4	14.3	-45.3	-0.4	-37.9	.	.	.
O=C(O)c1cccc(N2C(=O)C=CC2=O)c1	13.3	-6.4	15.4	-1.4	-4.8	.	.	.
COc1cc(/C=C/C(=O)CC(=O)/C=C/c2ccc(O)c(OC)c2)ccc1O	64.0*	-20.7	16.5	-2.3	-19.9	9.0	31.0	.
Nc1ccc(S(=O)(=O)Nc2nc(-c3ccccc3)cc(-c3ccccc3O)n2)cc1	-41.0	4.8	-19.4	0.3	-40.2	.	.	.
C(=N\Nc1nc2ccccc2[nH]1)/c1ccccn1	85.9*	89.1*	73.4*	-43.0	-29.9	83.2*	75.7*	.	HIF-2a conf=-19.4;HIF-1a counter=-36.1
COc1ccc(NC(=O)CSc2nnnn2C2CCCC2)cc1S(=O)(=O)N1CCOCC1	5.9	16.2	-6.3	-4.3	15.0	.	.	.
COc1ccc(Cc2c(-c3ccc(OC)c(OC)c3)nc3cc(C)c(Br)c(C)n23)c(C)c1	.	.	-41.0	.	.	.	.	.
Cc1ccccc1CN1C(=O)c2ccccc2C1c1nnnn1-c1ccc2c(c1)OCCO2 (stereo unspecified)	.	.	2.2	.	.	.	.	.
O=C(Nc1ccc(-c2nc3ncccc3o2)cc1)c1ccc([N+](=O)[O-])o1	100.0*	97.0*	-2.2	-44.4	85.8*	77.1*	33.1	-121.4
O=C(Nc1ccc2c(c1)CN(C(=O)Nc1ccc(F)cc1)CC2)c1ccccn1	-83.0	5.1	-174.6	-8.5	9.6	.	.	.
O=C(c1cccc(NS(=O)(=O)c2ccccc2)c1)N1CCCC1	-1.1	-3.3	9.7	11.6	-18.1	1.5	.	.
Cc1cnc(NC(=O)C2CC(=O)N(c3cccc(Cl)c3)C2)s1 (stereo unspecified)	106.5*	-241.9	-197.2	15.7	78.1*	-19.1	94.3*	85.6*
CCc1nc2ccc(C(=O)Nc3ccc(OC)c(OC)c3)cn2c1N(C)CCC(C)C	25.2	28.1	-6.1	7.0	2.2	.	.	.
O=c1c(Cl)c(N2CCCCC2)cnn1-c1nc2ccccc2[nH]1	88.0*	43.5	69.7*	-56.1*	4.2	63.7*	67.0*	.	HIF-2a conf=79.3*;HIF-1a counter=85.7*
COc1cccc(C(O)c2ncc(-c3ccccc3Cl)[nH]2)c1 (stereo unspecified)	-40.3	-21.8	-94.1	8.7	10.7	.	.	.
SMILES	Peg3 prom inh-1	Shn3 inh set2	HIF-2a block	KKLEB cytotox	CF NFkB inh	TRPM1 prom inh	Peg3 prom inh-2	CF NFkB conf	others
CCC(=C(c1ccc(OC)cc1)c1ccc(OC)cc1)c1cn(CC(O)CN2CCN(C)CC2)c2ccccc12 (stereo unspecified)	104.7*	17.9	11.9	-24.7	21.1	85.8*	100.8*	.
C[C@@H](C(=O)Nc1ccc2c(c1)OCCO2)n1c(=O)[nH]c2ccccc2c1=O	50.0*	10.4	41.5*	-13.9	5.6	19.4	51.2*	.	HIF-2a conf=45.2*;HIF-1a counter=77.8*
COc1ccc(NC(=O)c2cc(C)nc3ccccc23)cc1S(=O)(=O)N1CCOCC1	-30.3	-4.7	11.6	-6.3	10.6	5.2	.	.
CN(C)c1ccc(C(C(=O)NCc2ccccc2)N(Cc2ccco2)C(=O)c2snc(C(N)=O)c2N)cc1 (stereo unspecified)	60.6*	14.5	-0.8	-42.3	98.8*	14.8	45.1*	88.9*
Cc1ccc(NC(=O)Nc2nnc([C@H]3C[C@H](O)[C@@H](CO)O3)s2)cc1	2.6	12.9	-0.1	6.2	-5.7	.	.	.
CC(=O)N[C@@H]1C=C[C@@H](CC(=O)NCc2ccc(Cl)cc2)O[C@@H]1CO	.	.	2.8	.	.	.	.	.
COc1ccc(-c2sc3ccccc3c2C#Cc2cncn2C)cc1	51.7*	3.1	21.9	-0.1	17.4	-4.9	33.3	.
COC1=CC(=O)OC(c2ccccc2)C1 (stereo unspecified)	.	.	2.2	.	.	.	.	.
CCNC(=O)N(CC)C[C@H]1N[C@@](Cc2ccccc2)(C(=O)OC)[C@H]2C(=O)N(C)C(=O)[C@@H]12	-16.8	-0.4	2.4	-0.2	-9.7	0.3	.	.
COc1ccc(Nc2nc(-c3ccccc3)nc3ccccc23)cc1S(=O)(=O)N1CCOCC1	62.4*	.	-57.2	-24.5	89.4*	5.8	58.9*	74.6*
O=C(O)c1ccc2nc(-c3ccccc3)sc2c1	86.8*	20.1	78.5*	1.8	14.5	-25.2	45.9*	.	HIF-2a conf=61.6*;HIF-1a counter=16.4
Cc1ccc(-n2cc(-c3ccccc3)c3c(N4CCOCC4)ncnc32)cc1	66.8*	-31.8	16.5	-16.8	84.5*	1.2	62.5*	87.1*
